# From publication PMC4336329 (PLoS ONE, 2015)
# Hit rate of the full screen: of about 310,000 compounds, about 14,000 (4.5%) showed an effect of 50% or more. The effect is printed as a negative number. The full list was thinned out, with strong results kept by preference.
# Target: human ether-à-go-go-related gene (hERG) potassium channel (human, UniProt Q12809)
# Assay: primary screen, population patch clamp on CHO cells stably expressing hERG; higher = less effect of the substance
# 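Further: peak tail current of the secondary pulse compared with the same well before compound.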
# human ether-à-go-go-related gene (hERG) potassium channel, sequence (Q12809 whole entry, looked up): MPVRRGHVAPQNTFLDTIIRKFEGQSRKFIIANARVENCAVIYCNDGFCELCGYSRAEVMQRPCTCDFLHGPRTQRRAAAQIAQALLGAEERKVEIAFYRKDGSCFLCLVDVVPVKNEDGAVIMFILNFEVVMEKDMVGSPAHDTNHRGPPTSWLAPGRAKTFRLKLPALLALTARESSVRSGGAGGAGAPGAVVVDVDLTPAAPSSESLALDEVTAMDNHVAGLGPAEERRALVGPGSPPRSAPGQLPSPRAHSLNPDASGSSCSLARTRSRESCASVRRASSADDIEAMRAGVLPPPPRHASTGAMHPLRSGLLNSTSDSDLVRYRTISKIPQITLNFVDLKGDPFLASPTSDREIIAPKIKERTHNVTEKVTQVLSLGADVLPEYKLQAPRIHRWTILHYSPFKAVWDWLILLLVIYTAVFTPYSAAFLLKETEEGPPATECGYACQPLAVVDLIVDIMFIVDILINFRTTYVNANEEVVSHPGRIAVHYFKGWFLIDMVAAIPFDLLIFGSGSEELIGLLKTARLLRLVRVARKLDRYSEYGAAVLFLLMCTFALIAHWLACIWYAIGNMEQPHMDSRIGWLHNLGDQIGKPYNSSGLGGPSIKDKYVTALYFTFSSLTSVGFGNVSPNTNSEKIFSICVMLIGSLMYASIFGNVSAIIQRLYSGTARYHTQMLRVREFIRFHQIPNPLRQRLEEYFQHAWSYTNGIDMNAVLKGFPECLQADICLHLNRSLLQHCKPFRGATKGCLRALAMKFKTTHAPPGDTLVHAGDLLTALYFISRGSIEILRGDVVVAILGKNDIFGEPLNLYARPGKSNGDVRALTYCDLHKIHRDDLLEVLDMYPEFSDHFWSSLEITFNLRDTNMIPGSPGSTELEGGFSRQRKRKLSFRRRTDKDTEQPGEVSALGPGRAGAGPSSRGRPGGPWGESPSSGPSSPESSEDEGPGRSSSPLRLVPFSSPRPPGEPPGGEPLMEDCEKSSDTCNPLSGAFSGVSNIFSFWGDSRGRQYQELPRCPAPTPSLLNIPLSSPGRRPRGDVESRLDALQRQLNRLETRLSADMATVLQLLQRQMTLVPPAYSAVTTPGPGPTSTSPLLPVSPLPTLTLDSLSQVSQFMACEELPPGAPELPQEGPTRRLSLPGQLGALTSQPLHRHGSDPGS
row,Compound,"hERG current change (%, negative = inhibition) at 10uM"
1,O=[N+]([O-])c1cccc(CN2CCN(c3cccc4[nH]ccc34)CC2)c1,-7.67%
2,COc1ccc(N2CCN(CCC(N)=O)CC2)cc1,3.39%
3,O=S(=O)(Nc1ccc(-c2ccc3nncn3n2)cc1)c1ccc(Cl)s1,-19.2%
4,CC(NC(=O)C12CC3CC(C1)CC(n1cncn1)(C3)C2)C12CC3CC(CC(C3)C1)C2 (centres unmarked),-61.9%
5,Cc1nc(NCc2ccco2)c2oc3ccccc3c2n1,-29.8%
6,O=c1[nH]c(O)c(N=Nc2ccc3c(c2)OCCO3)c(=O)[nH]1,14.2%
7,COc1ccc(/C=N/N=C2/NC(=O)C(CC(=O)O)S2)cc1OCc1ccc(Cl)cc1 (centres unmarked),-1.97%
8,CSCCC(NC(=O)c1ccc([N+](=O)[O-])cc1Cl)C(=O)OCC(=O)N1CCN(C(C)=O)CC1 (centres unmarked),3.12%
9,CC(=O)N1CCCC(C(=O)c2ccc(Oc3ccccc3)cc2)C1 (centres unmarked),-5.43%
10,O=C(NCCCNC(=O)c1cnccn1)c1ccc(Cl)c(Cl)c1,-15.6%
11,COc1ccc2ccccc2c1CNc1nnnn1C,17.9%
12,O=C(CCn1cccc1)Nc1ccc(OC(F)(F)F)cc1,2.32%
13,Cc1csc(NC(=O)CSc2nnc(-c3cccs3)n2C)n1,-60.5%
14,CCN(CC)c1cc(C)c2cc(NC(=O)c3ccccc3F)ccc2n1,-81.3%
15,CCCOC(=O)c1c(NC(=O)C2C3C=CC(C3)C2C(=O)O)sc2c1CCC(C)C2 (centres unmarked),-59.3%
16,Cc1csc(C(C#N)C(=O)c2cc3ccccc3o2)n1 (centres unmarked),-7.89%
17,CCn1nc(C)c(CNCc2cn[nH]c2-c2cc3ccccc3o2)c1C,-19%
18,COC(=O)C1CCN(C(=O)N2CCOCC2)CC1,5.68%
19,CCN1CCc2c(sc(NC(=O)c3ccc(S(=O)(=O)N4CCOCC4)cc3)c2C(=O)OC)C1.Cl,-42.2%
20,COc1cccc(OCC(O)CN2CCOCC2)c1.Cl (centres unmarked),18.7%
21,Cc1coc2cc3oc(=O)c(CCC(=O)NCCCn4ccnc4)c(C)c3cc12,-41.4%
22,O=C(CSc1nnc(CN2CCOCC2)n1-c1ccccc1)Nc1ccc(Cl)cc1,-32.5%
23,CCn1cc(C(=O)N2CCN(c3ccc(C(C)=O)cc3)CC2)c2cc(OC)c(OC)cc2c1=O,-44.3%
24,CCOC(=O)N1CCN(S(=O)(=O)N2CCCC(C(=O)NCCCN3CCCCC3)C2)CC1 (centres unmarked),10%

row,Compound,"hERG current change (%, negative = inhibition) at 10uM"
1,Cc1ccc(NC(=O)/C(=C\c2cccnc2)NC(=O)c2ccco2)cc1,-28.5%
2,CC(=O)Nc1ccc(NC(=O)CC(C)n2ccnc2)cc1 (centres unmarked),7.66%
3,Cc1cc(=O)n2nc(N3CCC(C(=O)N4CCN(c5ccccc5)CC4)CC3)sc2n1,-11.9%
4,Cc1cc(NC(=O)/C=C/c2cccc(Cl)c2)n(-c2nc3ccccc3[nH]2)n1,-1.83%
5,O=[N+]([O-])c1ccc(OCC(O)CN(CCO)CCO)cc1 (centres unmarked),-54.8%
6,CCCCNC(=O)CC1NCCNC1=O (centres unmarked),22%
7,COc1ccccc1N1CCN(C2CCN(C3CCC(c4ccccc4)CC3)CC2)CC1.O=C(O)C(=O)O (centres unmarked),-74.1%
8,Cc1ccc(S(=O)(=O)N2CCN(C(=O)c3ccc(S(=O)(=O)N4CCCC4)cc3)CC2)cc1,-6.64%
9,Cc1sc2ncnc(N3CCN(S(=O)(=O)c4ccc(Br)cc4)CC3)c2c1C,-47.5%
10,O=c1ccc(/C=C/c2ccccc2)nn1Cc1ccc(Cl)cc1Cl,8.47%
11,CC(N=Cc1cc([N+](=O)[O-])ccc1O)c1ccccc1 (centres unmarked),11.7%
12,O=S(=O)(c1ccccc1Cl)N1CCCC1c1nc(-c2cccc(Cl)c2)no1 (centres unmarked),-9.49%
13,COc1ccc(-c2cc(C(=O)Nc3cccnc3Cl)no2)cc1OC,16.6%
14,COc1ccc(-c2nc3ccccn3c2NCc2ccc3c(c2)OCO3)cc1,-82.4%
15,Cc1cccc(NC(=O)COc2coc(CN3CCN(Cc4ccccc4)CC3)cc2=O)c1,-65%
16,CCOc1ccc(OCCC(=O)NNC(=O)c2nn(C)c(=O)c3ccccc23)cc1,-13.1%
17,C=CCOc1ccc(Br)cc1CNCCCN1CCOCC1.Cl,-27.7%
18,Oc1ccc(CN2CCc3ccccc3C2)c2cccnc12,-48.8%
19,Cc1cccc(C)c1NC(=O)NNC(=O)c1cc(C(C)(C)C)nn1Cc1ccccc1,0.818%
20,CC1CCN(CCNC(=S)Nc2ccc(Cl)cc2)CC1,-65.7%
21,CCOC(=O)C1(CCOc2ccccc2)CCN(C(=O)c2ccc(-n3cccn3)cc2)CC1,-78.9%
22,O=C(CSc1nc2ccc(Cl)cc2[nH]1)c1c[nH]c2ccccc12,26.8%
23,Cc1cc(C)c2nc(NC(=O)c3ccc4c(=O)n5c(nc4c3)CCCCC5)sc2c1,13.9%
24,COc1ccc2ccc(OCC(=O)N3c4ccccc4NC(=O)CC3C)cc2c1 (centres unmarked),-21.2%

row,Compound,"hERG current change (%, negative = inhibition) at 10uM"
1,O=C(N/N=C\c1cccnc1)C1c2ccccc2Oc2ccccc21,0.415%
2,COc1cc2ccccc2cc1C(=O)Nc1ccccc1N1CCN(S(C)(=O)=O)CC1,6.35%
3,CC1CN(C2CCN(S(=O)(=O)c3ccc4ccccc4c3)CC2)CC(C)O1 (centres unmarked),-22.5%
4,CC(=O)N1CCN(C(=O)COc2ccc(N(C)S(=O)(=O)c3cccs3)cc2)CC1,-14.7%
5,CCCCN(CC)CCNC(=O)CN1C(=O)COc2ccc(S(=O)(=O)N3CCCC3)cc21,-3.34%
6,CCN(CC(=O)NCc1cccs1)S(=O)(=O)c1ccccc1Cl,-11.3%
7,COc1ccc(NS(=O)(=O)c2cccc3cccnc23)cc1OC,24.2%
8,CN(C)C(=O)C(Sc1ccc(S(=O)(=O)N2CCCC2)cn1)c1ccccc1 (centres unmarked),-13.4%
9,O=C(NCc1ccco1)c1ccc([N+](=O)[O-])cc1Cl,-3.96%
10,Cc1oc2c(C)c3oc(=O)c(CCC(=O)NCCCn4ccnc4)c(C)c3cc2c1C,-35.9%
11,O=C(c1ccc2n[nH]nc2c1)N1CCN(c2ccc(C(F)(F)F)cn2)CC1,-26.7%
12,O=C(NCC1CCCO1)c1ccc(CSCc2cccc(F)c2)o1 (centres unmarked),-7.59%
13,CCOc1ccc(C(C)=O)cc1CN1C(=O)NC2(CCCCCC2)C1=O,3.83%
14,Nc1nc(CN2CCN(c3ccccc3F)CC2)nc(Nc2ccccc2)n1,-57.1%
15,CC(=O)Oc1ccccc1C(=O)N(C1CCCCC1)C1CCCCC1,15.3%
16,Cc1cccc(-n2nnnc2SCC(=O)NCC2(N3CCOCC3)CCCCC2)c1C,-57.9%
17,COCCn1c(SCC(=O)N2CCOCC2)nnc1-c1ccncc1,-7.01%
18,CC(C)c1nc2oc3c(N(C)CCO)ncnc3c2c2c1CCC2,-28.1%
19,CCCc1cc(=O)oc2cc(OCC(=O)N3CCN(Cc4ccc5c(c4)OCO5)CC3)ccc12,-57%
20,CCOC(=O)N1CCN(C(=O)CSc2ccc3nnc(-c4ccccn4)n3n2)CC1,-36%
21,O=C(c1ccc(-n2cncn2)c([N+](=O)[O-])c1)N1CCN(c2cccc(Cl)c2)CC1,-68.5%
22,COCCNC(=O)c1ccccc1-c1nc(-c2ccccc2Cl)no1,-9.09%
23,O=C(COc1ccccc1[N+](=O)[O-])N(Cc1ccco1)C1CCS(=O)(=O)C1 (centres unmarked),-6.3%
24,Cc1cccc(Nc2nc(N)nc(CN3CCN(c4ccccc4F)CC3)n2)c1,-68.2%

row,Compound,"hERG current change (%, negative = inhibition) at 10uM"
1,N#Cc1ccccc1S(=O)(=O)N1CCN(C(=O)c2cn(-c3ccccc3)nc2-c2cccnc2)CC1,-48%
2,CCCCC(NC(=O)Cc1c(C)c2cc3c(-c4ccccc4)coc3c(C)c2oc1=O)C(=O)O (centres unmarked),13.2%
3,COc1ccc(NC(=O)CSc2nnc(-c3ccoc3C)n2CC2CCCO2)cc1 (centres unmarked),-5.04%
4,COc1ccc(OCCCC(=O)OCC(=O)c2ccc3c(c2)NC(=O)CO3)cc1,15.7%
5,CC(C)(C)NC(=O)CN(c1cccc([N+](=O)[O-])c1)S(=O)(=O)c1ccccc1,-11.5%
6,COc1ccc(Cn2c(-c3ccc(OC)cc3)nc3ccccc32)cc1,-36.9%
7,CC(C)[C@H](NC(=O)c1ccco1)C(=O)NC12CC3CC(CC(C3)C1)C2,-5.81%
8,Cc1ccc(C(=O)Nc2ccc(N3CCN(S(C)(=O)=O)CC3)cc2)cc1,4.23%
9,CCN(CC)S(=O)(=O)c1ccc2c(c1)N(CC(=O)NCCc1ccc(S(N)(=O)=O)cc1)C(=O)CO2,-1.7%
10,O=C(NC1CCC(=O)N(CCOc2ccccc2)CC1)OCc1ccccc1 (centres unmarked),-30.2%
11,Cc1c(C(=O)Nc2cc(S(=O)(=O)N3CCOCC3)ccc2N2CCN(C)CC2)oc2ccccc12,-10.8%
12,Nc1nc(-c2ccccc2)nc2sc3c(c12)CCCC3,11.7%
13,O=C(CN1CCN(Cc2ccccc2)CC1)Nc1ccc(Br)cc1,-71.9%
14,CCCCN(CC)CCNC(=O)c1cn(C)c(=O)c2c1c1ccccc1n2C,-24.6%
15,COC(=O)c1ccncc1C(=O)Nc1ccc(Oc2ncc(C(F)(F)F)cc2Cl)cc1,-5.09%
16,CN(CC1CCCN(CCc2ccc(F)cc2)C1)C(=O)CCC(F)(F)F (centres unmarked),-63%
17,CCn1cc(C(=O)NCc2ccco2)c(=O)c2ccc(C)nc21,16.9%
18,COc1ccc(N(CC(=O)NCCSCc2ccco2)S(=O)(=O)c2ccc(C)cc2)cc1,-17.9%
19,CN1C(=O)c2ccccc2Sc2ccc(NC(=O)N3CCOCC3)cc21,-7.88%
20,CCOc1ccc(CCNC(=O)C2CCCN(c3ncnc4c3nc3n4CCCCC3)C2)cc1 (centres unmarked),-58.6%
21,Cc1ccc(S(=O)(=O)NC(CC(=O)N2CCC3(CC2)OCCO3)c2ccco2)cc1 (centres unmarked),3.51%
22,CCC(=O)N1CCN(c2ccc(Cl)cc2NC(=O)c2ccc3c(c2)OCCO3)CC1,-37.2%
23,COc1ccc(/C=C/C(=O)Nc2nc(N)n(-c3ccccc3)n2)cc1,-53%
